IL-1B inflam inh: inhibitors of inflammasome signaling (IL-1 beta secretion) | activity change, % at 57.5 µM | THP-1 LPS/ATP IL-1B secretion, AlphaLISA, 16 h; hits give low values | 4.7% of 360,000 active; in the data active = activity change below about -50%; inconclusive = mostly about -30% to -49%
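Secreted IL-1B measured by AlphaLISA bead assay after 16 h compound exposure of THP-1 cells; compounds (final up to 57.5 uM) added 1 h before LPS (250 ng/mL) and ATP (1.25 mM) stimulation; lower signal means less secretion.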
DT40 TDP1 no CPT: qHTS for Inhibitors of human tyrosyl-DNA phosphodiesterase 1 (TDP1): qHTS in cells in absence of CPT. DT40 Tdp1-/- hTDP1 cells, no CPT, ATP luminescence, 48 h. Potency, µM (titrated, usually from 46.2 µM), actives largely listed as inhibitors. 15% of 420,000 active. AID 686978, 2013; also: nearly all actives have a fitted effect of over 55% in size
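Readout: luminescence from CellTiter-Glo after 30 min in the dark at RT. Cells: DT40 Tdp1-/- with stable hTDP1, 400/well. Exposure: compounds alone, ≥48 hr, 37 °C.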
TDP1 cell CPT: DT40-hTDP1 cell growth loss with CPT | chicken DT40 Tdp1-/-;hTDP1 cells + 20 nM CPT, ATP luminescence, 48 h | Potency, µM (doses to about 46.2 µM), hits mostly inhibitors | 12% of 420,000 active | AID 686979; also: nearly all actives have a fitted effect of over 55% in size
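Cell growth measured by CellTiter-Glo luminescence after a minimum 48 h, 37 C compound exposure with 20 nM CPT in Tdp1-knockout DT40 cells stably expressing hTDP1, seeded 400/well; qHTS titration format.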
RORg inh: inhibitors of mouse ROR gamma transcriptional activity; P51450; Drosophila S2 Gal4-RORgamma UAS-luciferase reporter, 20 h; Potency, µM (top dose mostly 53.6 µM), most hits filed as inhibitors; 5.4% of 310,000 active; also: nearly all actives have a fitted effect of over 60% in size
Target sequence (P51450 whole entry, looked up, the tested form may be a part): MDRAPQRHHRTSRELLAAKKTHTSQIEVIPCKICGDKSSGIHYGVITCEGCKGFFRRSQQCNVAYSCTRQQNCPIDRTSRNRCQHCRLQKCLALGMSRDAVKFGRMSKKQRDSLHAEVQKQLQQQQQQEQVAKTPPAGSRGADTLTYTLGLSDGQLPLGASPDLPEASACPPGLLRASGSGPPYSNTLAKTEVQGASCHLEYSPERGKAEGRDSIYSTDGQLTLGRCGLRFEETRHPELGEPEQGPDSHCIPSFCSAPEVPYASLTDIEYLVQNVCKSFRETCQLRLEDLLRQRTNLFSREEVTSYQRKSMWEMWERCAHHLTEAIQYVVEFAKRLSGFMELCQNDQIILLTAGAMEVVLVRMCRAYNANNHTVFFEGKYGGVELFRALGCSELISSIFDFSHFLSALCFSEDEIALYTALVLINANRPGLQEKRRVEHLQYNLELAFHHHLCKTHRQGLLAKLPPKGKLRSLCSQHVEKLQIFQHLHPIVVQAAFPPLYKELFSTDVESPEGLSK
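ROR gamma transcriptional activity was tracked as Gal4-UAS luciferase output in stably transfected Drosophila Schneider cells, with compound added 1 hr before 700 uM copper sulfate induction and a 20 hr ambient-temperature incubation.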
ELG1 repair inh: blocks ELG1-dependent DNA repair in HEK293T cells | HEK293T ELG1-luciferase reporter, luminescence, 16 h; DNA damage induced by 5-fluorouridine | Potency, µM (doses to about 46.1 µM), actives largely listed as inhibitors | 2.3% of 330,000 active | AID 504467; also: nearly all actives have a fitted effect of over 55% in size
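Quantitative HTS, concentration-response format. 2,000 cells/well co-treated with 5-fluorouridine and compound, 16 hr in 5% CO2 at 37 °C; ONE-Glo luminescence read after 30 min.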
VP16 counter: inhibits Gal4-VP16 luciferase reporter, ROR gamma counter-screen; Drosophila S2 Gal4-VP16 UAS-luciferase, luminescence, 20 h; Potency, µM (series often up to 53.6 µM), usual class: inhibitors; 3.5% of 310,000 active;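 also: Gal4-VP16 expression switched on by copper sulfate through the metallothionein promoter; nearly all actives have a fitted effect of over 50% in size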
Numbers stand for hits; - = inactive; ? = inconclusive; . = no result given; [ ] = dose if it differs, or a comment. Only some compounds are listed: those with a hit (about 21% of all), similar ones and a draw of the others. Unless noted, calls follow the shape of the dose curve; as a rule, active = well fitted curve in the direction sought with a large enough effect; inconclusive = small, poorly fitted or top-dose-only effect, or another doubt; inactive = no such curve, though single readings can be large; an effect the other way counts as inactive or inconclusive.

SMILES | IL-1B inflam inh | DT40 TDP1 no CPT | TDP1 cell CPT | RORg inh | ELG1 repair inh | VP16 counter
Cc1ccc(CSCc2nnc(SCC(=O)N3CCN(c4ccccc4)CC3)n2C)cc1 | ? | 16µM | ? | ? | 23µM | ?
O=C(NCCCOc1cccc(CN2CCCCC2)c1)c1ccc(Cl)c(Cl)c1 | ? | 13µM | 18.4µM | - | - | -
Cc1ccc(O)c(C(=O)c2cnn(-c3ccccc3)c2)c1 | - | 11.6µM | 7.31µM | - | ? | -
Nc1nc(N)nc(-c2ccc([N+](=O)[O-])o2)n1 | - | 23.1µM | ? | . | . | .
CC1CC(C)(C)NC(=S)N1CCCC(=O)NCc1ccccc1 (stereo not given) | - | - | - | ? | - | -
O=[N+]([O-])c1ccc2nc(NCCCO)nc(-c3ccccc3)c2c1 | - | 23µM | 9.2µM | - | ? | -
C[C@H](CO)N1C[C@H](C)[C@@H](CN(C)C(=O)CCC(F)(F)F)OCc2cnnn2CCCC1=O | - | - | - | . | . | .
O=C(Nc1ccc(-c2nc3ccccc3o2)cc1)c1ccc(N2CCOCC2)c([N+](=O)[O-])c1 | - | 4.6µM | 7.3µM | ? | ? | 10µM
Cc1ccc(OCC(=O)Nc2ccc(C)c(F)c2)c([N+](=O)[O-])n1 | - | - | - | . | ? | .
CCNc1ncc2nc(-c3ccccc3)c(=O)n(C)c2n1 | . | - | - | - | . | -
CN(C)c1cccc(C(=O)N2CCC(c3ccncc3)CC2)c1 | . | - | 21µM | . | . | .
O=C1[C@@H]2[C@@H](CN3CN(c4ccccc4)N=C(c4ccccc4)[C@@]23c2ccccc2)C(=O)N1c1ccccc1 | - | 13µM | 5.8µM | . | . | .
CCCCNc1nc(NCc2ccccc2)nc2ccccc12 | -110.3 | 8.2µM | 20.6µM | . | . | .
CN(C)/N=N/c1nc[nH]c1C(N)=O | . | - | - | - | . | -
CCOC(=O)O[C@]1(C(=O)COC(=O)CC)CC[C@@H]2[C@@H]3CCC4=CC(=O)C=C[C@@]4(C)[C@H]3[C@H](O)C[C@]21C | . | . | . | -[2.98 µM] | . | -
COc1ccc(OCC(=O)Nc2ccc(N3CCN(C(=O)c4ccccc4C)CC3)cc2)cc1 | - | ? | 26µM | - | - | -
Cc1ccc(-c2nnn(CC(=O)N(c3ccc(F)cc3)C(C(=O)NC3CCCC3)c3ccco3)n2)o1 (stereo not given) | - | ? | 15µM | - | ? | ?
CCC(=O)OCC(=O)[C@@]1(OC(=O)CC)[C@@H](C)C[C@H]2[C@@H]3CCC4=CC(=O)C=C[C@]4(C)[C@@]3(Cl)[C@@H](O)C[C@@]21C | -58 | 16µM | 24µM | . | - | .
c1ccc(Cn2c(Cn3c(-c4cnccn4)nc4ccccc43)nc3ccccc32)cc1 | - | ? | 25.9µM | . | . | .
COc1ccc(C(=O)Nc2ccc3oc(-c4cccnc4)nc3c2)cc1 | . | ? | - | . | . | .
c1cc(CN2CCCCC2)cc(OCCCNc2nc3ccccc3s2)c1 | - | 11.6µM | 18.4µM | - | . | -
Cc1ccccc1S(=O)(=O)NC(=O)C1(C)CCN1C(=O)CCc1ccc(Cl)cc1Cl (stereo not given) | - | - | - | . | . | .
O=C(/C=C/Nc1ccc(Oc2ccccc2Cl)cc1)c1ccco1 | - | 15µM | 18µM | - | ? | -[10 µM]
CCCCOc1ccc(C(=O)Oc2ccc(C)nc2)cc1 | - | - | - | - | - | -
CCCn1nnc(NC(=O)/C=C/c2ccc(C(C)C)cc2)n1 | - | - | - | ? | - | ?
SMILES | IL-1B inflam inh | DT40 TDP1 no CPT | TDP1 cell CPT | RORg inh | ELG1 repair inh | VP16 counter
COc1ccc(C(=O)N2CCN(c3ccc(C)c(C)c3)CC2)cc1OC | - | 16.4µM | ? | - | - | -
CS(=O)(=O)c1cccc(-c2nnc(NC(=O)c3ccc(S(=O)(=O)N4CCCC4)cc3)o2)c1 | - | - | - | . | - | .
C#CCN(C[C@H]1[C@H](OC(=O)Nc2cccs2)[C@H](OC(=O)Nc2cccs2)C[C@H]2C(=O)N(c3ccccc3)C(=O)[C@@H]12)S(=O)(=O)c1ccc(C)cc1 | - | - | - | . | . | .
Cc1ccc(N/N=C/c2cccnc2)cc1 | - | - | - | ? | ? | -
FC(F)(F)c1ccc2c(c1)ncc1c(-c3ccccc3)nn(-c3ccccc3)c12 | . | - | - | . | . | .
O=C(Cn1[nH]c(=O)c2ccccc2c1=O)OCC(=O)c1ccc(Br)cc1 | - | - | - | . | - | .
COc1ccc(-c2cnnn2-c2ccc(NC(=O)c3c(F)cccc3F)cc2)cc1 | . | 25.9µM | 11.6µM | . | . | .
O=C(Nc1ccc(Cl)cc1C(=O)Nc1ccc(Br)cn1)c1ccco1 | - | ? | ? | - | . | -
Cn1cccc1C(=O)N1CCC2(CCCN(c3cccc(-c4ccccc4)c3)C2)CC1 | . | 13µM | ? | - | . | -
CC(C)CCNC(=O)C(c1ccco1)N(Cc1cccs1)C(=O)Cn1nnc2ccccc21 (stereo not given) | - | ? | 25.9µM | - | ? | -
COCCn1c(=S)[nH]c2cc(C(=O)NC3CCCC(C)C3C)ccc2c1=O (stereo not given) | - | ? | - | . | . | .
O=C(c1ccccc1Cl)N1c2ncnn2C2(CCCCC2)[C@@H]2CCCC[C@@H]21 | . | ? | - | . | . | .
Cc1cc(NCCCN2CCOCC2)n2ncc(-c3ccccc3)c2n1 | - | ? | ? | - | ? | -
CCN1CCN(c2c(S(=O)(=O)c3ccccc3)cnc3ccc(Cl)cc23)CC1 | . | ? | - | . | . | .
CCOc1ccccc1OCC(=O)Nc1nc2ccccc2[nH]1 | - | ? | - | 5.62µM | - | ?
COc1cc(NC(=O)CCc2c(C)nn(-c3ccc(N4CCCCC4)nn3)c2C)cc(OC)c1OC | . | ? | 21µM | . | . | .
Cc1ccc(CN2C(=O)c3ccccc3C2C(=O)NC2CCCCCC2)cc1 (stereo not given) | . | ? | - | . | . | .
Cc1ccc(NC(=S)NC(=O)c2sc3ccccc3c2Cl)c(C(=O)O)c1 | . | . | . | 7.1µM | ? | ?
COc1ccc(C(=O)c2c(C(F)(F)F)oc3c2C(=O)c2ccccc2C3=O)cc1OC | ? | 5.8µM | 2.3µM | - | 3.7µM | ?
Cc1ccc(CCNC(=O)c2ccc(Nc3nc4ccccc4n4nnnc34)cc2)cc1 | . | 18.4µM | ? | . | . | .
COc1ccc(-c2nc(SCCOc3cc(C)ccc3C(C)C)n3[nH]c(=O)cc3n2)cc1 | . | 18µM | ? | . | . | .
COC(=O)c1cccc2c1-c1ccccc1/C2=N/O | - | 13µM | 16µM | 14µM | ? | ?
C[C@@H]1CN([C@H](C)CO)C(=O)Cc2cc(NC(=O)Nc3ccccc3)ccc2O[C@@H]1CN(C)Cc1ccc2c(c1)OCO2 | -64 | ? | ? | . | 16µM | .
Cc1nc(NC(=O)c2ccco2)sc1-c1csc(Nc2ccc(Cl)cc2Cl)n1 | - | 14.6µM | 23.1µM | ? | 13µM | -
Cc1ccc(CNC(=O)c2cc3c(=O)n(Cc4cccnc4)ccc3nc2C)cc1 | . | - | - | . | . | .

High-throughput results: PubChem, National Center for Advancing Translational Sciences (NCATS)
